TCR activator – activators of T cell receptors; primary human leukocytes, anti-CD3, IL-2 HTRF, 48 h; 330,000 tested, under 10 active; AID 504894; Potency, µM (series often up to 9.22 µM), actives largely listed as activators
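Human primary leukocytes + a-CD3 beads + cpd, 48 hr; IL-2 in supernatant by HTRF (ex 320nm / em 665nm). No co-stimulatory signal supplied.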
CCT modulator – changes cytosolic chaperonin activity | purified chaperonin ATPase assay, HTRF ADP detection, 30 min | activity change, % (concentration not given with the values), hits read low | 0.3% of 360,000 active | AID 651819; in the data active = activity change below about -30%
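ATPase activity: ADP formed was measured by HTRF Transcreener (665/615 nm ratio) after 30 min at 37 deg C with 10 uM ATP. Compounds screened at one 76 uM concentration against 40 or 20 nM TRiC in Tris pH 7.4/KCl/MgCl2/DTT buffer.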
A-T KAP1 phos – candidate therapy for ataxia-telangiectasia. Potency, µM (doses to about 57.5 µM), most hits filed as activators. F2112 A-T fibroblasts, KAP-1 phosphorylation AlphaLISA; neocarzinostatin DNA damage 30 min before lysis. AID 485349. 0.19% of 320,000 active; note: nearly all actives have a fitted effect of over 45% in size
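ATM-like activity read as KAP-1 phosphorylation via AlphaLISA donor/acceptor antibody pairs after lysis and 6 hr at 25C. Cells were ATM-null patient fibroblasts (F2112, hTERT), dosed 60 min, then exposed to the DSB inducer NCS for 30 min.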
Nrf2 inh – Nrf2 pathway inhibition | A549 ARE-Fluc reporter, luciferase luminescence, 18-24 h | Potency, µM (doses to about 46 µM), actives largely listed as inhibitors | 2.1% of 360,000 active | AID 504444; note: nearly all actives have a fitted effect of over 60% in size
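Concentration-response testing used A549 ARE_Fluc cells at 5000 cells/well. Following an 18-24 h compound incubation, viability was read by fluorescence (Ex 405/Em 525) and luciferase output by luminescence.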
Nrf2 activator – activators of Nrf2 (ARE) signaling; AREc32 ARE-luciferase reporter (MCF7-derived line), luminescence, 24 h; Potency, µM (highest dose often 46.1 µM), most hits filed as activators; 0.31% of 410,000 active; AID 624171; note: nearly all actives have a fitted effect of over 65% in size
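Luciferase luminescence (Steady-Glo, 30 min at room temperature) served as the read-out of ARE activation in AREc32 cells treated with compounds for 24 hr at 37 deg C.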
A549 tox-1 – kills or reduces viability of A549 cells in Nrf2 counter-screen | 0.16% of 390,000 active | A549 ARE-Fluc cells, CellTiter-Fluor viability, 18-24 h | Potency, µM (highest dose often 46 µM), hits mostly inhibitors
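Cytotoxicity counterscreen: CellTiter-Fluor fluorescence was measured in A549 ARE_Fluc cells after 18-24 h of compound exposure in a concentration series. The subsequent BugLite luminescent read reports ARE-luciferase activity.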
FLuc enzyme inh – counter-screen for Nrf2 inhibitors: firefly luciferase enzyme inhibition; shares compounds with Nrf2 inh; purified firefly luciferase, luminescence inhibition; Potency, µM (doses to about 57.5 µM), hits mostly inhibitors; 4% of 1,400 active; note: nearly all actives have a fitted effect of over 65% in size
Target sequence (P08659 whole entry, looked up): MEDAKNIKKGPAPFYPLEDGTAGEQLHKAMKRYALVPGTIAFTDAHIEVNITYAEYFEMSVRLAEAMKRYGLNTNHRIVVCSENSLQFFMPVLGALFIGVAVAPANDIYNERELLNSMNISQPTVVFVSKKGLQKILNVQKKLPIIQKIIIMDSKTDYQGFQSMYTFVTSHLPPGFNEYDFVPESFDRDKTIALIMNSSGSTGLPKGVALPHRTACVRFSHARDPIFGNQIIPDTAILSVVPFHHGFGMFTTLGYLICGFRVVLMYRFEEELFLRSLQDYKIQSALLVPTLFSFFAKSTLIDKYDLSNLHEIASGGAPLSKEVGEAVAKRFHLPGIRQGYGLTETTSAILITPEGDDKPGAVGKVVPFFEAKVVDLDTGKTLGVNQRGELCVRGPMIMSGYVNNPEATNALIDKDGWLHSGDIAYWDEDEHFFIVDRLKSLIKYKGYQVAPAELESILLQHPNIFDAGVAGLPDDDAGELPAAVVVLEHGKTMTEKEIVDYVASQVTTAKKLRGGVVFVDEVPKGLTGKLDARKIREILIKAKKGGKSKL
A549 tox-2 – counter-screen for Nrf2 inhibitors: cytotoxicity in A549 ARE cells; shares compounds with Nrf2 inh; A549 ARE-Fluc cells, cytotoxicity counterscreen; Potency, µM (top dose mostly 46.1 µM), actives largely listed as inhibitors; 2% of 1,400 active;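 note: cells exposed to compounds for 18 to 24 hours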
Nrf2 ARE inh – confirmation of Nrf2 inhibitors in A549 ARE reporter cells; 74% of 1,400 active; shares compounds with Nrf2 inh; A549 ARE-firefly luciferase reporter, luminescence; Potency, µM (top dose mostly 46.1 µM), actives largely listed as inhibitors; note: nearly all actives have a fitted effect of over 65% in size
Large screens that a line does not name were inactive (follow-up assays come after a bar, where shown). Rows were chosen to be rich in hits. Some 2.6% of all compounds tested hit in one or more screens of this group. Unless noted, calls come from the whole dose curve; as a rule, active = well fitted curve in the direction sought with a large enough effect; inconclusive = small, poorly fitted or top-dose-only effect, or another doubt; inactive = no such curve, though single readings can be large; an effect the other way counts as inactive or inconclusive.

Cc1cccc(NCc2ccc(O)c3ncccc23)c1	Nrf2 inh inconclusive
N#CCc1ccc(NC(=O)c2ccc(CN3CCc4ccccc4C3)cc2)cc1	Nrf2 inh 5.17µM | FLuc enzyme inh inactive | A549 tox-2 inactive | Nrf2 ARE inh inconclusive
CCN(CC(=O)NC1CCS(=O)(=O)C1)S(=O)(=O)c1cc(Br)ccc1Br (stereo not given)	none
Cc1nc2c(c(C)nn2-c2ccccc2)c(C)c1CCC(=O)Nc1ccc(F)cc1	Nrf2 inh inconclusive (no result: TCR activator, CCT modulator, A-T KAP1 phos)
Cc1ccc(OCC(=O)Nc2ccc(S(=O)(=O)Nc3cc(C)nc(C)n3)cc2)cc1	none
COc1ccc(C2/C=C\CN(Cc3ccncc3)CC(=O)N2Cc2ccc(F)cc2)cc1 (stereo not given)	none
COc1ccc(NC(=O)C(C)N2c3cccc4cccc(c34)S2(=O)=O)cc1OC (stereo not given)	Nrf2 inh 8.2µM | FLuc enzyme inh inactive | A549 tox-2 inactive | Nrf2 ARE inh 23.1µM
CCNc1nc(C#N)nc(Nc2ccccc2)n1	none (no result: TCR activator, CCT modulator, A-T KAP1 phos, Nrf2 activator)
O=c1c2cccc3c2c(nn1CN1CCOCC1)-c1ccccc1-3	Nrf2 inh 3.66µM (no result: TCR activator) | FLuc enzyme inh inactive | A549 tox-2 inactive | Nrf2 ARE inh 8.2µM
COc1ccccc1NS(=O)(=O)c1cc(NC(=O)CCC(=O)c2cccs2)ccc1Cl	Nrf2 inh 8.2µM | FLuc enzyme inh inactive | A549 tox-2 inactive | Nrf2 ARE inh inconclusive
CCCCNc1cc(C(=O)O)cc(S(N)(=O)=O)c1Oc1ccccc1	Nrf2 inh 5.8µM | FLuc enzyme inh inactive | A549 tox-2 inactive | Nrf2 ARE inh 6.51µM
O=C(Nc1nccs1)c1ccc(Br)o1	Nrf2 inh inconclusive
N#C/C(=C\c1cccnc1)c1ccccc1[N+](=O)[O-]	none
O=C(Nc1cccc(Cl)c1)c1ccc(S(=O)(=O)NCC2CCCO2)cc1 (stereo not given)	Nrf2 inh 4.61µM | FLuc enzyme inh inactive | A549 tox-2 inactive | Nrf2 ARE inh 13µM
O=C(CNc1cc(S(=O)(=O)N2CCCC2)ccc1OCC(F)(F)F)Nc1cccc(C(F)(F)F)c1	Nrf2 inh 7.31µM | FLuc enzyme inh inactive | A549 tox-2 inactive | Nrf2 ARE inh 13µM
CC(C)c1ccc(NC(=O)CSc2nc(=O)n(Cc3cccnc3)c3c2CCC3)cc1	none (no result: TCR activator, CCT modulator, A-T KAP1 phos, Nrf2 inh)
COc1ccc(-c2ocnc2C(=O)NCc2nn(-c3ccccc3)nc2C)cc1	Nrf2 inh 2.91µM | FLuc enzyme inh inactive | A549 tox-2 inactive | Nrf2 ARE inh 5.8µM
CN1/C(=C/c2cc[n+](C)c3ccccc23)C=Cc2ccccc21	Nrf2 inh 1.16µM, A549 tox-1 20.6µM | FLuc enzyme inh inconclusive | A549 tox-2 inconclusive | Nrf2 ARE inh 6.51µM
COc1ccccc1/C=C/C(=O)N1CCc2cc(OC)c(OC)cc2C1C (stereo not given)	Nrf2 inh inconclusive | FLuc enzyme inh inactive | A549 tox-2 inactive | Nrf2 ARE inh 7.31µM
COc1nnc(-c2ccc(N3CCCCC3)c(NC(=O)c3ccccc3Cl)c2)c2ccccc12	Nrf2 inh 6.51µM (no result: TCR activator, CCT modulator, A-T KAP1 phos) | FLuc enzyme inh inactive | A549 tox-2 inactive | Nrf2 ARE inh 6.51µM

Assay outcomes: PubChem, National Center for Advancing Translational Sciences (NCATS)
